Values joined by “and” are separate entries in the source; they are usually repeats but may differ in a detail not shown here. Equal entries are not always repeated. Inconclusive results are not listed. Some compounds were tested as several samples or in several runs, with calls that do not always agree. Active and inactive are the calls of the source. Unless noted, calls follow the shape of the dose curve; as a rule, active = well fitted curve in the direction sought with a large enough effect in the repeat runs; inconclusive = weak or mixed curves; inactive = no such curve, though single readings can be large; an effect the other way counts as inactive or inconclusive.

Assay [1] addresses Acetylcholinesterase (Homo sapiens) (UniProt P22303). Description: Acetylcholinesterase (AChE) small molecule antagonists: enzyme-based qHTS assay (AID 1347397; calls by dose curve; also: nearly all actives have a fitted effect of over 55% in size). As to conditions: Potency: AChE enzyme activity inhibition. Summed up:
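Recombinant human AChE, dispensed at 50 mU/mL, was preincubated with Tox21 10K compounds or DMSO vehicle for 30 min at room temperature. DTNB plus acetylthiocholine was then added, and thiocholine was measured colorimetrically after a further 10 min.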

Assay [2] shares this target. Description: Acetylcholinesterase (AChE) small molecule antagonists: fluorescence cell-based qHTS assay (AID 1347398; calls by dose curve; also: nearly all actives have a fitted effect of over 50% in size). As to conditions: Potency: AChE activity. The gist of the method: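 Human SH-SY5Y cells were plated overnight at 37 C, exposed to compound for 30 min at 37 C, 5% CO2, then given acetylthiocholine plus Thiolite Green for 40 min at room temperature; thiocholine fluorescence (Ex/Em 490/520 nm) reports endogenous AChE activity.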
In general terms: qHTS replaces the single test concentration by a dilution series.

Assay [3] has the same target. Briefly: Acetylcholinesterase (AChE) small molecule antagonists: enzyme-based qHTS assay with human liver microsomes (AID 1347399; calls by dose curve; also: nearly all actives have a fitted effect of over 60% in size). Conditions: Potency: qHTS inhibition. Summed up:
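Recombinant human AChE (50 mU/mL in the enzyme mix) and human liver microsomes (0.25 mg/mL final) were preincubated with compound and NADPH (0.25 mg/mL final) for 30 min at 37 C. Acetylthiocholine/DTNB was then added; thiocholine was read colorimetrically after 10 min at room temperature.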

The target of assay [4] is Cytochrome P450 2D6 (Homo sapiens) (UniProt P10635). Briefly: Cytochrome P450 Family 2 Subfamily D Member 6 (CYP2D6) small molecule antagonists: luciferase reporter qHTS assay (AID 1671196). Also: nearly all actives have a fitted effect of over 50% in size. Also: potency is read from the fitted curve at half-maximal effect. Summed up: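 Read-out is luminescence from luciferin formed by CYP2D6 turnover of a proluciferin substrate, recorded as relative luminescence units. Reactions ran 1 h at room temperature after NADPH regeneration solution was added.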

In assay [5] the target is Cytochrome P450 2C19 (Homo sapiens) (UniProt P33261). Description: Cytochrome P450 Family 2 Subfamily C Member 19 (CYP2C19) small molecule antagonists: luciferase reporter qHTS assay (AID 1671197). Also: nearly all actives have a fitted effect of over 65% in size. Also: potency is read from the fitted curve at half-maximal effect. The gist of the method:
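Inhibition of CYP2C19 was scored from loss of luminescence in a P450-Glo proluciferin substrate assay, NADPH-started and run 1 h at 37C, with ketoconazole as positive control.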

Assay [6] deals with Cytochrome P450 2C9 (Homo sapiens) (UniProt P11712). Briefly: Cytochrome P450 Family 2 Subfamily C Member 9 (CYP2C9) small molecule antagonists: luciferase reporter qHTS assay (AID 1671198). Also: nearly all actives have a fitted effect of over 50% in size. Also: potency is read from the fitted curve at half-maximal effect. The gist of the method:
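CYP2C9 activity was measured with a P450-Glo proluciferin substrate. Enzyme–substrate mix was held with compound for 10 min at room temperature, then NADPH regeneration solution was added for 1 h at 37C. Luciferin product was read as luminescence.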
For orientation: A reporter such as luciferase makes a cellular process visible.

Assay [7] deals with Cytochrome P450 1A2 (Homo sapiens) (UniProt P05177). Briefly: Cytochrome P450 Family 1 Subfamily A Member 2 (CYP1A2) small molecule antagonists: luciferase reporter qHTS assay (AID 1671199). Also: nearly all actives have a fitted effect of over 50% in size. Also: potency is read from the fitted curve at half-maximal effect. The gist of the method:
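P450-Glo CYP1A2, 1536-well qHTS: enzyme/proluciferin substrate + cpd (DMSO), 10 min RT; NADPH regen, 1 h RT; detection reagent, 20 min; luminescence, RLU.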

In assay [8] the target is Voltage-gated inwardly rectifying potassium channel KCNH2 (Homo sapiens) (UniProt Q12809). Briefly: Human Ether-a-go-go-Related Gene (hERG) channel small molecule antagonists: fluorescence cell-based qHTS assay (AID 1671200). Summed up:
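Channel function was assessed by thallium flux. Cells seeded the previous day and kept at 37 C took up FluxOR II dye over 1 h in the dark at room temperature, then sat another 10 min before stimulation.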
(Block of hERG is tested as a sign of cardiac risk.)

Assay [9] deals with Cytochrome P450 3A4 (Homo sapiens) (UniProt P08684). Description: Cytochrome P450 Family 3 Subfamily A Member 4 (CYP3A4) small molecule antagonists: luciferase reporter qHTS assay (AID 1671201). Also: nearly all actives have a fitted effect of over 50% in size. Also: potency is read from the fitted curve at half-maximal effect. Summed up:
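Compounds in DMSO were pin-transferred onto CYP3A4 enzyme-substrate mix and held 10 min at room temperature. NADPH regenerating solution started the reaction for 1 h; luciferin detection reagent stopped it, and luminescence was read after 20 min.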

Sequence of Cytochrome P450 3A4 (Homo sapiens) (P08684 whole entry, looked up): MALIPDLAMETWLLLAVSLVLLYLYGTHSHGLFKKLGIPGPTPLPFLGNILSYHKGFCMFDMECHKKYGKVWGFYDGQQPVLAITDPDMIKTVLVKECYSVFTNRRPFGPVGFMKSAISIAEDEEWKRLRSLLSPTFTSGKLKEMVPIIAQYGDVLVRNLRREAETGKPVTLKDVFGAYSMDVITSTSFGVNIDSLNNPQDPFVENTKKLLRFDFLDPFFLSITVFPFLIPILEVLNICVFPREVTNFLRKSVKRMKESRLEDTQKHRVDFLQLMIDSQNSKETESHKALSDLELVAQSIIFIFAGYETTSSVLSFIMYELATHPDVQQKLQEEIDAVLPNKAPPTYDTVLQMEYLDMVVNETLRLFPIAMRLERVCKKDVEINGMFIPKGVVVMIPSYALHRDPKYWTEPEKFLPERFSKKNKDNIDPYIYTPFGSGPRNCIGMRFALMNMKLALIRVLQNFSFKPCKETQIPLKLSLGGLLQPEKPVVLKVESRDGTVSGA
Sequence of Cytochrome P450 2D6 (Homo sapiens) (P10635 whole entry, looked up): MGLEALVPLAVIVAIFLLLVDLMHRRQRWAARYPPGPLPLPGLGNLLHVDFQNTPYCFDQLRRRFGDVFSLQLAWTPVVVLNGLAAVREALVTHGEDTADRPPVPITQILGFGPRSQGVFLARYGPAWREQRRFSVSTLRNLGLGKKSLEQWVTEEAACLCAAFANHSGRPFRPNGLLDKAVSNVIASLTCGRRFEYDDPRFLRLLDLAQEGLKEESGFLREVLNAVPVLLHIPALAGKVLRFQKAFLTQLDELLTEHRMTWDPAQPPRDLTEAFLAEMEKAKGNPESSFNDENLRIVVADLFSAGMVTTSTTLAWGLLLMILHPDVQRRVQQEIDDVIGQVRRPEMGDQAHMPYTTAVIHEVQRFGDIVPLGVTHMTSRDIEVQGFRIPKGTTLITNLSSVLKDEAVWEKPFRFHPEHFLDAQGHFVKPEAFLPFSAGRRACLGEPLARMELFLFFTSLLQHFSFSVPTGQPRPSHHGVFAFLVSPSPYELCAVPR
Sequence of Cytochrome P450 2C9 (Homo sapiens) (P11712 whole entry, looked up): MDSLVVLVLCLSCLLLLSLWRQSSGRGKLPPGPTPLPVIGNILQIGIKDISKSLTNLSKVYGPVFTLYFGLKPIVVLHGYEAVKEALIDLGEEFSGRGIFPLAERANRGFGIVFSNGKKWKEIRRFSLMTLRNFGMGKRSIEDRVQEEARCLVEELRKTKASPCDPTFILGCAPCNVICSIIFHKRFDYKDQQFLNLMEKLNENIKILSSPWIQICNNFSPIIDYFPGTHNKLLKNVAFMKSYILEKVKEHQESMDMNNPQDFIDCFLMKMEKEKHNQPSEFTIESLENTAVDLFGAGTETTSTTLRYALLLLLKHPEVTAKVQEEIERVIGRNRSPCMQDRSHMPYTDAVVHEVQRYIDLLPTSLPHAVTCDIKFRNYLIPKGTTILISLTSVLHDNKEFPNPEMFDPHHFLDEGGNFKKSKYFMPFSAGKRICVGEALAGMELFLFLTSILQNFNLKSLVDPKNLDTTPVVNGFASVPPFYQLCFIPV
Sequence of Voltage-gated inwardly rectifying potassium channel KCNH2 (Homo sapiens) (Q12809 whole entry, looked up): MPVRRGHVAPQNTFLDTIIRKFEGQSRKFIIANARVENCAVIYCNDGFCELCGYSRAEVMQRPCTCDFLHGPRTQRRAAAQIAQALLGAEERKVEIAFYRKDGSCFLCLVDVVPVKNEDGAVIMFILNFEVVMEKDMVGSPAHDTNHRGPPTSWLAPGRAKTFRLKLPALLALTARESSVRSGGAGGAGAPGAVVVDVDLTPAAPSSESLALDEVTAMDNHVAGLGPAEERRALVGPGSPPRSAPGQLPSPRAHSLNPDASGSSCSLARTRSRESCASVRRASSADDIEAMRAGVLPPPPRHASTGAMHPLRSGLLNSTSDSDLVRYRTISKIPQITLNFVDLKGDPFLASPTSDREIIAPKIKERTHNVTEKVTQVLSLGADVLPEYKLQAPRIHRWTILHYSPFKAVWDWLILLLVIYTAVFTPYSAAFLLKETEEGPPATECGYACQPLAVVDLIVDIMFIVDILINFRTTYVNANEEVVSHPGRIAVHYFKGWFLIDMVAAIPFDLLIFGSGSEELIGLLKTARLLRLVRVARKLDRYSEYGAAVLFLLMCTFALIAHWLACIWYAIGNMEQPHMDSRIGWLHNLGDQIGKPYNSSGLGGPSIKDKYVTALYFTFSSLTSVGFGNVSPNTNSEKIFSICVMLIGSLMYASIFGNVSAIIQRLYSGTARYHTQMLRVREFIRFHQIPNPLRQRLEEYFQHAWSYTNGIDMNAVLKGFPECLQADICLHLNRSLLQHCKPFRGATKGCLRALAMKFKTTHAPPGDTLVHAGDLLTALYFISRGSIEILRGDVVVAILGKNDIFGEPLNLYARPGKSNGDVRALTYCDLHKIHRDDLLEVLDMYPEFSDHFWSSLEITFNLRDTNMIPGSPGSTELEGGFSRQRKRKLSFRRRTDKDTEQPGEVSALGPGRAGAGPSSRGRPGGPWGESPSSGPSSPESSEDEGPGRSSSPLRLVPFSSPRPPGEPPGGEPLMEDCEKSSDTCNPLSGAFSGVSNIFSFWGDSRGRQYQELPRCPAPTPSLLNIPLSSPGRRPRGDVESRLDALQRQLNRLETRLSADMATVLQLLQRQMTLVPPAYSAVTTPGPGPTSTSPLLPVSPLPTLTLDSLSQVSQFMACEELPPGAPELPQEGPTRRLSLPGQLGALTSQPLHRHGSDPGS
Sequence of Cytochrome P450 2C19 (Homo sapiens) (P33261 whole entry, looked up): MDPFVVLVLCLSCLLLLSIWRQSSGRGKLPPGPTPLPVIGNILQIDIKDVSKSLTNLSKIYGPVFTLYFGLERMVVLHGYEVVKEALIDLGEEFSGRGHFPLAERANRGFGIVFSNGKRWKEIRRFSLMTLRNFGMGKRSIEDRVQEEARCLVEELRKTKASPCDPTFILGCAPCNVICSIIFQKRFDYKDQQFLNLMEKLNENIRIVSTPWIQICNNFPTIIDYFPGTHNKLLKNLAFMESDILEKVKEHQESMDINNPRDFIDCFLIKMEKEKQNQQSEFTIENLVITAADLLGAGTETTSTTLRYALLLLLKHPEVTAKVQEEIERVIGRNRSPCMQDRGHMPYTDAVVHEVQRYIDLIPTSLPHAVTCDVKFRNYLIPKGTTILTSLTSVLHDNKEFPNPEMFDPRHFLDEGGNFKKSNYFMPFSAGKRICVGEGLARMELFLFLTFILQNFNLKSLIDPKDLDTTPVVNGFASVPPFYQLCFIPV
Sequence of Acetylcholinesterase (Homo sapiens) (P22303 whole entry, looked up): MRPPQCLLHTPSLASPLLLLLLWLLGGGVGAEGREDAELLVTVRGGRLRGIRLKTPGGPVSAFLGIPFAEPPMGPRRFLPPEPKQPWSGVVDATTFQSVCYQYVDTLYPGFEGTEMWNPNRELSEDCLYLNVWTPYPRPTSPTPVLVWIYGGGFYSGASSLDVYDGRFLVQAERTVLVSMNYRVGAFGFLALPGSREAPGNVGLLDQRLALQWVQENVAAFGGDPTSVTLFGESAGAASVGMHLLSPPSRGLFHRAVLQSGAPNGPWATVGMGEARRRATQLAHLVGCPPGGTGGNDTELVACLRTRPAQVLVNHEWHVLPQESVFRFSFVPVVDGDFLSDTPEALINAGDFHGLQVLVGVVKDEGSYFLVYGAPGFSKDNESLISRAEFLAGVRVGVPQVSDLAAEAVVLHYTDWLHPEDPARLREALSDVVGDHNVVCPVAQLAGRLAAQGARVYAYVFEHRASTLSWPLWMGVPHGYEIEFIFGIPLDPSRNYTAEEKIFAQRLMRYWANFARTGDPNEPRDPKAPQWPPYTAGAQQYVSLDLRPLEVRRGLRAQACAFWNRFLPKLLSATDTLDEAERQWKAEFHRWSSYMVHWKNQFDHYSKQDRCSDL
Sequence of Cytochrome P450 1A2 (Homo sapiens) (P05177 whole entry, looked up): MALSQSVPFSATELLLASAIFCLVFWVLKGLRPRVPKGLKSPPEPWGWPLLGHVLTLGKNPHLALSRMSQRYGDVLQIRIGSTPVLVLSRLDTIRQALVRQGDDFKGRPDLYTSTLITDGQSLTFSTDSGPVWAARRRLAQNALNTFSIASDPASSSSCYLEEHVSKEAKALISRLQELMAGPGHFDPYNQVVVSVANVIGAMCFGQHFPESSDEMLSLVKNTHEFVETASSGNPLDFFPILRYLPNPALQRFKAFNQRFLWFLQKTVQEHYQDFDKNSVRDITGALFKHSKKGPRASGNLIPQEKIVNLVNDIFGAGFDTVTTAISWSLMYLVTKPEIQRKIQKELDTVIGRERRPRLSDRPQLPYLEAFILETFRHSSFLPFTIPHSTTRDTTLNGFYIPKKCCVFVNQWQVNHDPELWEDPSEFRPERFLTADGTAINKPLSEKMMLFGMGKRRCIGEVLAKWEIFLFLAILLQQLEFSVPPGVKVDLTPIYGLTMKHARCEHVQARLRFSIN

With `Nc1ccc(Cl)cc1N`, the Potency entry in assay [1], in assay [2], in [3] and in assay [8] was “inactive” each time. In addition, the Potency was 32.6 µM (active) in assay [4]; 20.8 µM (active) and 7.1 µM (active) in [5]; 32.6 µM (active) in [6]; 11.7 µM (active) and 10.9 µM (active) in assay [7]; 26.2 µM (active) and 5.64 µM (active) in assay [9].
For `Oc1cc(Cl)ccc1Oc1ccc(Cl)cc1Cl`, the Potency entry in assay [1], in assay [3], in assay [4], in assay [8] and in assay [9] was “inactive” each time. Moreover, the Potency is 459 nM (active) and 389 nM (active) in [5]; 30.1 µM (active) and 17.4 µM (active) in [7].
As for `Nc1c(Cl)cc([N+](=O)[O-])cc1Cl`, the Potency entry in [1], in [2], in [3], in assay [6], in assay [8] and in assay [9] was “inactive” each time. In addition, the Potency in assay [4] was 35.8 µM (active) and inactive; in assay [5], 40.2 µM (active) and 56.4 µM (active); in [7], 1.79 µM (active) and 2.52 µM (active).
Consider `N#CC(Br)Br`, for which the Potency entry in assay [1], in assay [2], in assay [3], in [5], in [6] and in assay [7] was “inactive” throughout. In addition, the Potency result in [9] was “inactive”. In assay [4], the Potency was 31.5 µM (active) and inactive.
For the compound `Nc1ccncc1`, the Potency entry in [1], in assay [2], in assay [3], in [4], in [5] and in assay [8] was “inactive” throughout. Further, the Potency entry in assay [9] was “inactive”.
Consider `Clc1nc(Cl)nc(Cl)n1`, for which the Potency result in assay [1], in assay [2], in assay [3], in assay [4], in assay [5] and in [6] was “inactive” each time. Further, the Potency result in [7] and in assay [9] was “inactive” in each case.
`COc1ccc(C=O)cc1`: the Potency result in assay [1], in assay [2], in [3], in assay [4], in assay [5] and in assay [6] was “inactive” throughout. The Potency result in assay [7], in assay [8] and in assay [9] was “inactive” throughout.
As for `Brc1ccc(Oc2cc(Br)c(Br)cc2Br)c(Br)c1`, the Potency entry in assay [1], in assay [2], in assay [3], in assay [8] and in assay [9] was “inactive” in each case. Besides, the Potency in assay [4] is 35.6 µM (active) and inactive; in assay [5], 1.78 µM (active) and 1.27 µM (active); in [6], 31.7 µM (active) and 18 µM (active); in assay [7], 31.7 µM (active) and 32 µM (active).
For the compound `CCOC(=S)S`, the Potency entry in [8] is “inactive”.
Turning to `OCC(O)CO`, the Potency entry in [1], in assay [2], in assay [3], in assay [4], in [5] and in [6] was “inactive” in each case. The Potency entry in assay [7] and in assay [9] was “inactive” in each case.
For the compound `Nc1ccc(-c2ccc(N)c(N)c2)cc1N`, the Potency in assay [4] was 28.2 µM (active); in [5], 19.9 µM (active) and 3.56 µM (active); in assay [6], 17.8 µM (active) and 2.83 µM (active); in assay [7], 35.5 µM (active); in [9], 5.01 µM (active) and 2.83 µM (active).
Consider `C=CCN(CC=C)C(=O)C(Cl)Cl`, for which the Potency entry in assay [1], in assay [2], in [3], in assay [4], in assay [5] and in assay [6] was “inactive” throughout. Moreover, the Potency result in [7], in assay [8] and in assay [9] was “inactive” throughout.
With `CCN(CC)C(=O)SCc1ccc(Cl)cc1`, the Potency entry in [1], in assay [2], in [3], in assay [4] and in [9] was “inactive” each time. The Potency in assay [5] was 581 nM (active) and 564 nM (active); in [6], 32.7 µM (active) and 25.2 µM (active); in assay [7] it was 13 µM (active) and 15.9 µM (active).
As to `CCN(N=O)C(N)=O`, the Potency result in assay [1], in [2], in [3], in assay [4], in [6] and in [7] was “inactive” each time. Moreover, the Potency result in [9] is “inactive”. Further, the Potency in [5] was 69.7 µM (active) and inactive.
On to `CC(O)CCO` (configuration not stated), for which the Potency result in assay [1], in assay [2], in assay [3], in [6], in assay [7] and in [8] was “inactive” in each case. Moreover, the Potency result in assay [9] was “inactive”. The Potency in assay [4] was 32 µM (active) and inactive; in [5] it was “inactive and 71 µM (active)”.
As for `CCC(=O)O[C@H]1CC[C@H]2[C@@H]3CCC4=CC(=O)CC[C@]4(C)[C@H]3CC[C@]12C`, the Potency entry in [1], in [2], in assay [3], in [4], in assay [7] and in assay [9] was “inactive” each time. In addition, the Potency was 17.8 µM (active) and inactive in assay [5]; 25.2 µM (active) and 30.9 µM (active) in assay [6].
For the compound `CCN(CC)C(=O)/C(Cl)=C(\C)OP(=O)(OC)OC`, the Potency entry in assay [1], in [3], in assay [4], in [5], in assay [6] and in assay [8] was “inactive” throughout. The Potency result in assay [9] was “inactive”. Besides, the Potency entry in [7] is “inactive and 39.9 µM (active)”.
For `Cc1cc(Cl)ccc1OCCCC(=O)O`, the Potency entry in assay [1], in assay [2], in [3], in assay [4], in assay [7] and in assay [9] was “inactive” each time. For the same compound, the Potency in assay [5] is 82.8 µM (active) and inactive.
In the case of `CC(C)(c1cc(Cl)c(O)c(Cl)c1)c1cc(Cl)c(O)c(Cl)c1`, the Potency result in assay [3], in assay [4], in assay [7] and in assay [8] was “inactive” in each case. Further, the Potency in [5] is 35.6 µM (active) and 28.3 µM (active); in assay [6] it was 35.6 µM (active) and 31.7 µM (active); in assay [9], 63.3 µM (active).
Regarding `Cc1ccccc1[N+](=O)[O-]`, the Potency entry in assay [1], in [2], in [3], in [4], in assay [5] and in [6] was “inactive” each time. The Potency result in [7], in [8] and in assay [9] was “inactive” in each case.
Regarding `CC(C)NC(C)C`, the Potency entry in assay [1], in assay [2], in [3], in [4], in assay [5] and in [6] was “inactive” throughout. Moreover, the Potency result in assay [7], in [8] and in [9] was “inactive” in each case.
`CCC(C)(c1ccc(O)cc1)c1ccc(O)cc1`: the Potency entry in assay [1], in [2], in assay [3], in assay [4], in assay [5] and in [7] was “inactive” throughout. In addition, the Potency is 28.2 µM (active) and 22.4 µM (active) in [6]; 10 µM (active) and 15.9 µM (active) in [9].
Consider `C=CCc1ccc(OC)cc1`, for which the Potency entry in assay [1], in assay [2], in [3], in assay [5], in assay [6] and in assay [8] was “inactive” each time. For the same compound, the Potency in assay [4] is 5.47 µM (active) and inactive.
